Compound activity as filed in PubChem BioAssay.
Sampled rows, rich in hits. Any-hit rate of the full collection: about 0.28%.
mcGAS inh: blocks mouse cGAS activity; recombinant cGAS, Kinase-Glo ATP depletion luminescence; hit rate 0.15% among 160,000; Q8C6L5; AID 1259399; inhibition, % at 12.5 µM
NPYLR7 agonist: activates Aedes aegypti NPYLR7 receptor | HEK293T NPYLR7/Galpha15, GCaMP6s calcium fluorescence | hit rate 0.15% among 270,000 | activation, % at 10 µM; in the data active = activation above about 40%
hcGAS lum: inhibitors of human cGAS; Q8N884; recombinant h-cGAS, ATP depletion, Kinase-Glo luminescence; inhibition, % at 12.5 µM; hit rate 0.081% among 290,000
Target sequence (Q8N884 whole entry, looked up): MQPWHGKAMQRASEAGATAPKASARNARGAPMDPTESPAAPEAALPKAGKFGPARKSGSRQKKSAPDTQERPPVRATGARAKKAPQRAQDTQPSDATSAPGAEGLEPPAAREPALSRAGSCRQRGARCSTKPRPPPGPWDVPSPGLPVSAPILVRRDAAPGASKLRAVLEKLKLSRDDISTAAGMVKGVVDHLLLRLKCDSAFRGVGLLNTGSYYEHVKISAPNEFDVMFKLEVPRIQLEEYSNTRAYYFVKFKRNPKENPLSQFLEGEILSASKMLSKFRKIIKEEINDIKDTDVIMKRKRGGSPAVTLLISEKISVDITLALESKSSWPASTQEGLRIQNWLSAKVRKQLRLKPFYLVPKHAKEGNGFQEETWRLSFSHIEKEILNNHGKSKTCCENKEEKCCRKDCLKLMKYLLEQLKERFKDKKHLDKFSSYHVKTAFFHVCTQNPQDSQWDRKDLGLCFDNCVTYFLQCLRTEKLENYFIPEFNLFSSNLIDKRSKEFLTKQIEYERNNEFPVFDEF
Of the large screens only hits and unclear results are named; the others gave an inactive call; ! = not active in a repeat. Cut-off read from the data, not from the text of the source, unless noted: active = inhibition above about 40%; inactive = the rest.

COc1cc(OC)c(OC)cc1C=C1N=C(c2cccc(C)c2)OC1=O	none (no result: mcGAS inh)
CC(Cn1ccnc1)NC(=O)NCC(C)(C)c1ccccc1F (stereo unspecified)	hcGAS lum 43 (no result: mcGAS inh)
CC(C(=O)O)N1C(=O)/C(=C/c2ccc([N+](=O)[O-])cc2)SC1=S (stereo unspecified)	none
FC(F)(F)c1nc2c(Cl)cc(Cl)cc2[nH]1	hcGAS lum 56 (no result: mcGAS inh)
c1ccc(Cc2nc(CNC3CCC4(CCNCC4)CC3)no2)cc1	none
Cc1cc(=O)n2[nH]c(C)c(-c3ccc(F)cc3)c2n1	none (no result: mcGAS inh)
CCC(=O)Nc1sc2c(c1-c1nc3ccccc3s1)CCN(C(C)=O)C2	none (no result: mcGAS inh)
Cc1cc(CNC(=O)c2cccnn2)c2[nH]c(C)c(C)c2c1	none
O=C(Nc1cccc(C(F)(F)F)c1)N1CCSC1c1ccc(F)cc1 (stereo unspecified)	none
CC1CCCC(C)N1CCNc1ccc2c(-c3ccccn3)noc2n1 (stereo unspecified)	none
N#Cc1cccc(C(=O)Nc2ccc(S(=O)(=O)NC3=NCCCCC3)cc2)c1	none (no result: mcGAS inh)
CC(C)c1ccc(/C=C2\Oc3c(ccc4c3CN(C3CCS(=O)(=O)C3)CO4)C2=O)cc1 (stereo unspecified)	none
C=C(c1ccc(Cl)cc1)C1SC(=S)NC1=O (stereo unspecified)	none
COCCCN(CC(=O)N1CCc2sccc2C1c1ccc(Cl)cc1)S(=O)(=O)c1cccc(C(F)(F)F)c1 (stereo unspecified)	none (no result: NPYLR7 agonist)
CNc1cc(-c2ccc(CN)cn2)c2cc[nH]c2n1	none
CCOC(=O)CN1C(=O)SC(=Cc2ccc(Br)o2)C1=O	none
Cn1cc(S(=O)(=O)Nc2ccc(F)cn2)nc1Cl	none (no result: mcGAS inh)
N#CC1C(=N)Oc2cc(O)ccc2C1c1ccc(Br)cc1 (stereo unspecified)	none (no result: mcGAS inh)
O=C(CN1CCOCC1)N1N=C(c2ccc(Br)cc2)CC1c1nc2ccccc2[nH]1 (stereo unspecified)	none
O=C(NN1CCOCC1)c1ccc(Oc2ccc(F)cc2)cc1	none (no result: mcGAS inh)
O=C1NC(=O)C(=Cc2cccc(Cl)c2Cl)S1	none (no result: mcGAS inh)
O=C(CCl)Nc1cc([N+](=O)[O-])ccc1Nc1ccc(F)cc1	mcGAS inh 57
O=C1NC(=S)SC1=Cc1c(F)cccc1F	hcGAS lum 42 (no result: mcGAS inh)
O=C(/C=C/c1ccc(O)cc1)c1ccc(O)cc1O	none
COc1cc([N+](=O)[O-])ccc1NC(=O)CCl	mcGAS inh 70
CC(C)N1CCc2c(sc(NC(=O)CN3C(=O)CCC3=O)c2-c2nc3ccccc3s2)C1	mcGAS inh 51, hcGAS lum 56
CCC(=O)Nc1ccc(N(C)C)c(CN(CC2CC2)C(=O)COC)c1	none
C=CCNC(=O)c1ccccc1N1CCC(NC(=O)COC)CC1	mcGAS inh 54
CC(=O)CC1(O)C(=O)N(CCCOc2ccccc2)c2ccc(Cl)cc21 (stereo unspecified)	none
COCCN(CC(=O)N1CCc2sccc2C1c1ccc(Cl)cc1)C(=O)c1ccc(Cl)cc1 (stereo unspecified)	none
COc1ccc(C2CC(=O)C3C(=Nc4ccccc4NC3c3c(F)cccc3F)C2)cc1 (stereo unspecified)	none
N#CC1C(=N)Oc2cc(O)ccc2C1c1ccc(Cl)cc1Cl (stereo unspecified)	NPYLR7 agonist 96 (no result: mcGAS inh)
O=c1oc2c(CN3CCN(CCO)CC3)c(O)ccc2cc1-c1ccccn1	none (no result: mcGAS inh)
O=C(Nc1ccc(NC2CCCCC2)cc1)c1nccc2ccccc12	none (no result: mcGAS inh)
COc1ccc(-c2nnc(-c3cc4c(ccc5ccccc54)oc3=O)o2)cc1	none
CCN(CC)c1ccc2cc(C(N)=O)/c(=N\NC(N)=S)oc2c1	NPYLR7 agonist 130
O=C(NCc1ccccn1)c1cc2c(ccc3ccccc32)oc1=O	none (no result: mcGAS inh)
CNc1nc2cnc(-c3ccc(OC)c(OC)c3)cc2n1Cc1ccccc1	none
Cc1cc(C=C2SC(N)=NC2=O)c(C)n1C1CC1	none (no result: mcGAS inh)
CN(Cc1ccsc1)C(=O)CN1CC(=O)NC1=O	none
O=C(CCNC(=O)C1CC(c2ccccc2)=NO1)NCc1ccncc1 (stereo unspecified)	none
Cc1ccccc1/C=C1\Oc2c(ccc3c2CN(C2CCS(=O)(=O)C2)CO3)C1=O (stereo unspecified)	none
CCOc1ccccc1C(=O)N1[C@@H](c2ccco2)[C@@H](CO)C[C@]12CCCCNC2=O	none
O=C1SC(Nc2ccc(Br)cc2)C(=O)N1CCN1C(=O)c2ccccc2C1=O (stereo unspecified)	none
COc1ccc(C2=NN(C(=O)CN3CCOCC3)C(c3nc4ccccc4[nH]3)C2)cc1 (stereo unspecified)	NPYLR7 agonist 52
N#CC1C(=N)Oc2cc(N)ccc2C1c1ccccc1I (stereo unspecified)	none (no result: mcGAS inh)
CCN1CC(=Cc2cc(C)n(C3CC3)c2C)C(=O)C(=Cc2cc(C)n(C3CC3)c2C)C1	NPYLR7 agonist 48.4 (no result: mcGAS inh)
C=CCn1c(=O)c2c(nc3n2CCN3c2cccc(OC)c2)n(C)c1=O	none (no result: NPYLR7 agonist)
FC(F)(F)c1nc2ccccc2[nH]1	none
CCN1C(=O)/C(=C\c2ccc(-c3ccccc3C(=O)O)o2)N(CC)C1=S	none
O=C(NC1CCS(=O)(=O)C1)c1ccc2c(c1)CCCC2 (stereo unspecified)	none (no result: mcGAS inh)
CN(C)c1ccc(/C=C2/SC(=S)N(CC(=O)O)C2=O)cc1	NPYLR7 agonist 71
N#CC(=Cc1ccc(C#N)cc1)c1nnc2n1CCCCC2	mcGAS inh 43.8
Cc1cnc(NCC2CCN(C(=O)C(C)C)CC2)nc1N(C)C	none (no result: NPYLR7 agonist)
CCCCC(=O)Nc1sc2c(c1-c1nc3ccccc3s1)CCN(C(C)=O)C2	none (no result: mcGAS inh)
CCc1ccc(S(=O)(=O)Nc2ccn(C)n2)cc1	none
O=C1C(Sc2ncn[nH]2)=CC(=NS(=O)(=O)c2ccccc2)c2ccccc21	mcGAS inh 51
CCCCC(=O)Nc1cc([N+](=O)[O-])ccc1OC	none (no result: mcGAS inh)
N#CC1C(=N)Oc2cc(N)ccc2C1c1c(Cl)cccc1Cl (stereo unspecified)	NPYLR7 agonist 160
O=[N+]([O-])c1ccc(Nc2ccc(F)cc2)c([N+](=O)[O-])c1	none
CCN(CC)c1ccc(/C=C2\SC(=S)N(CCS(=O)(=O)O)C2=O)cc1	NPYLR7 agonist 137.0
CCC1=NN2C(=N)/C(=C\c3ccc(OC)c(OC)c3OC)C(=O)N=C2S1	mcGAS inh 43.7
CCOC(=O)c1cc(-c2cccc(NC(=O)C3CCN(C(C)=O)CC3)c2)n(-c2ccccc2F)n1	none
NCCc1ccc(O)c(O)c1	none
CCN(C(=O)c1ccccc1N1CCC(NC(=O)OC)CC1)C1CCCCC1	none
CCOc1ccc(NC(=O)CC(C)O)cc1 (stereo unspecified)	none (no result: mcGAS inh)
CCCC1CCC(C(=O)Nc2nnc(SCC)s2)CC1 (stereo unspecified)	NPYLR7 agonist 54.8
CC(=O)NCCc1ccc(O)c(O)c1	NPYLR7 agonist 88
COc1cc(/C=C2\Oc3c(ccc4c3CN(CC3CCCO3)CO4)C2=O)cc(OC)c1OC (stereo unspecified)	NPYLR7 agonist 74
CC(C)C(NC(=O)c1cccc(F)c1)c1ccc2c(c1)OCCCO2 (stereo unspecified)	none (no result: mcGAS inh)
O=C(c1cnccn1)N1CCc2[nH]c3c(Cl)cc(Cl)cc3c2C1	none
O=c1c2cnc3nc(-c4ccncc4)nn3c2ccn1Cc1ccccn1	none (no result: mcGAS inh)
O=C(OC[C@H]1O[C@H](OC(=O)c2cc(O)c(O)c(OC(=O)c3cc(O)c(O)c(O)c3)c2)[C@H](OC(=O)c2cc(O)c(O)c(OC(=O)c3cc(O)c(O)c(O)c3)c2)[C@@H](OC(=O)c2cc(O)c(O)c(OC(=O)c3cc(O)c(O)c(O)c3)c2)[C@@H]1OC(=O)c1cc(O)c(O)c(OC(=O)c2cc(O)c(O)c(O)c2)c1)c1cc(O)c(O)c(OC(=O)c2cc(O)c(O)c(O)c2)c1	hcGAS lum 51 (no result: mcGAS inh)
COc1ccc(S(=O)(=O)NCC2CCCN(C(=O)CSc3ccccc3)C2)cc1 (stereo unspecified)	NPYLR7 agonist 49.7!
